Activity calls are given as the source filed them. A call without a number means that no potency is given here. The call rests on the fitted dose curve.
Potency means the concentration at half of the fitted maximal effect.

Chain of Acetylcholinesterase (Homo sapiens) (P22303 whole entry, looked up): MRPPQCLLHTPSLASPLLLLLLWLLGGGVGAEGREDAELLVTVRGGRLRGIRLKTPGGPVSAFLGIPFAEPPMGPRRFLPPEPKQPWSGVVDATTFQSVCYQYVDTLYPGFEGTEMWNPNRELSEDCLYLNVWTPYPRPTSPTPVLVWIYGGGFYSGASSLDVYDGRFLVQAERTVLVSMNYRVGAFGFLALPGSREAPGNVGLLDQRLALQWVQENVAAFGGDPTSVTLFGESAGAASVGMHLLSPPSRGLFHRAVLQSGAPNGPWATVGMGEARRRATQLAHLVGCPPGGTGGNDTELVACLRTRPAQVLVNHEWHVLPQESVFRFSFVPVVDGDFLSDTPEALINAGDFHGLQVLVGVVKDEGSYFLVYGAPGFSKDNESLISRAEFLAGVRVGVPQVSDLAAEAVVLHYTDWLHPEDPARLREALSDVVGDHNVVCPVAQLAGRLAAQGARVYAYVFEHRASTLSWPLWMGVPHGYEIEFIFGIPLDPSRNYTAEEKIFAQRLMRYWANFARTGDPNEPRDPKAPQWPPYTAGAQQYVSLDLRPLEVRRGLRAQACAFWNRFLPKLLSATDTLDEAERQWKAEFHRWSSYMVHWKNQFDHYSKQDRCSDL

In this assay the target is Acetylcholinesterase (Homo sapiens) (UniProt P22303). Kind of assay: Acetylcholinesterase (AChE) small molecule antagonists: enzyme-based qHTS assay (AID 1347397). Further: nearly all actives have a fitted effect of over 55% in size. The note with it: Potency: AChE enzyme activity inhibition; series mostly up to 115 µM. The source says:
National Center for Advancing Translational Sciences [NCATS]
Division of Preclinical Innovation [DPI]
U.S. Environmental Protection Agency [EPA]
National Institutes of Environmental Health Sciences [NIEHS]
National Toxicology Program [NTP]
U.S. Food and Drug Administration [FDA]
Acetylcholinesterase (AChE) is the primary cholinesterase in the body that hydrolyzes a key neurotransmitter, acetylcholine. Inhibition of AChE activity can lead to neurotoxicity. The known inhibitors include organophosphorous pesticides (OP), chemical warfare agents, drugs, and various phytochemicals.
An enzyme-based assay with the recombinant human AChE and Amplite Colormetric acetylcholinesterase assay kit (AAT Bioquest, Sunnyvale, CA) was used to evaluate the chemicals in the Tox21 10K library that inhibit AChE activity. The assay uses 5, 5-dithiobis-(2-nitrobenzoic acid) (DTNB) to quantify the thiocholine produced from the hydrolysis of acetylthiocholine by AChE.
Tox21 Assay Protocol Summary:
For the enzyme-based AChE assay, recombinant human AChE (50 mU/mL) in 4 uL/well was dispensed into black, clear-bottom 1536-well plates using a Multidrop Combi dispenser (Thermo Scientific, MA). Then, 23 nL of compound or DMSO (vehicle control) was transferred into the assay plates by a Pintool Station (Wako Automation, CA). The plates were incubated for 30 min at room temperature, followed by the addition of 4 uL of colorimetric detection cocktail solution (DTNB, acetylthiocholine) into each well using a Flying Reagent Dispenser (Beckman Coulter, CA) and then 10 min incubation at room temperature.
In general terms: qHTS replaces the single test concentration by a dilution series.
For the compound `CC[C@H]1C[C@@H]2C[C@H]3c4[nH]c5ccc(OC)cc5c4CCN(C2)[C@@H]13`, the Potency result is “inactive”. The result for `COC12CC[C@@]3(C[C@@H]1C(C)(O)C(C)(C)C)[C@H]1Cc4ccc(O)c5c4[C@@]3(CCN1CC1CC1)[C@H]2O5` (stereo not given in full) reads “inactive”; that for `Clc1ccc(C(c2ccc(Cl)cc2)C(Cl)(Cl)Cl)cc1`, “inactive”. The same measure for `CC(C)[C@H](C(=O)OC(C#N)c1cccc(Oc2ccccc2)c1)c1ccc(OC(F)F)cc1` (stereo not given in full): “inactive”; for `ClCc1ccccc1CCl`: “inactive”; for `Cc1cc(Cl)ccc1O[C@H](C)C(=O)O`: “inactive”. The result for `N#CNC#N` reads “inactive”; that for `CC(C)(COCC1CO1)COCC1CO1` (stereo not given), “inactive”.

Take `CSCCCN=C=S`: the Potency result was “inactive”.

Regarding `COC[C@H](C)N(C(=O)CCl)c1c(C)csc1C`, the Potency entry is “inactive”.

For `CC(=O)C(Cl)(Cl)Cl`, the Potency result is “inactive”. As to `CCc1ccccc1C`, the Potency entry was “inactive”.

In the case of `CCS(=O)(=O)c1cccnc1S(=O)(=O)NC(=O)Nc1nc(OC)cc(OC)n1`, the Potency entry was “inactive”. For the compound `CCOP(=O)(NC(C)C)Oc1ccc(SC)c(C)c1` (stereo not given), the Potency was 84.4 µM (active). Consider `Fc1ccc(Oc2ccnc3cc(Cl)cc(Cl)c23)cc1`, for which the Potency entry is “inactive”. The same measure for `COP(=S)(OC)Oc1cc(Cl)c(Br)cc1Cl`: “inactive”; for `CCc1nn(C)c(C(=O)NCc2ccc(C(C)(C)C)cc2)c1Cl`: “inactive”. Turning to `CCCCCCCCCCCCCC[P+](CCCCCC)(CCCCCC)CCCCCC` (tested in a mixture with another compound), the Potency is 20 µM (active). For the compound `O=CC(Br)(Br)Br`, the Potency entry was “inactive”. The result for `O=C(O)COc1nc(Cl)c(Cl)cc1Cl` reads “inactive”. With `ClC1=C(Cl)C2(Cl)C3C(Cl)C=CC3C1(Cl)C2(Cl)Cl` (stereo not given), the Potency entry was “inactive”.

Take `COc1cc(C=O)cc2c1[C@H](COC(N)=O)[C@]1(OC(C)=O)ON2C[C@H]2[C@@H]1N2C(C)=O`: the Potency entry was “inactive”. The same measure for `Nc1ccccc1C(=O)Oc1ccc2ccccc2c1`: “inactive”; for `Nc1ccccc1C(=O)OC/C=C/c1ccccc1`: “inactive”; for `Oc1cc(Cl)c(Cl)c(Cl)c1`: “inactive”. Consider `O=c1ssc(Cl)c1Cl`, for which the Potency entry is “inactive”.

For the compound `C[C@]12Cc3nonc3C[C@@H]1CC[C@@H]1[C@@H]2CC[C@@]2(C)[C@H]1CC[C@]2(C)O`, the Potency result is “inactive”. The result for `CN(C)C1CSSSC1` reads “inactive”. The same measure for `CC(C)N1C(=O)N(c2ccccc2)CSC1=NC(C)(C)C`: “inactive”; for `CC(C)(C)OO`: “inactive”. The result for `Cc1ccc(OP(=O)(Oc2ccccc2)Oc2ccccc2)cc1` reads 20.3 µM (active). Consider `Nc1ccc([N+](=O)[O-])cc1Cl`, for which the Potency result is “inactive”. The same measure for `OC(Cc1ccccc1Cl)(Cn1cncn1)C1(Cl)CC1` (stereo not given): “inactive”; for `ClC1=C(Cl)[C@]2(Cl)[C@@H]3[C@@H](Cl)[C@H](Cl)C[C@@H]3[C@@]1(Cl)C2(Cl)Cl`: “inactive”; for `CC(c1ccc(O)cc1)c1ccc(O)cc1`: “inactive”. For the compound `C1CCC2CCCCC2C1` (stereo not given), the Potency result was “inactive”.

With `Nc1ccc(Sc2ccc(N)cc2)cc1`, the Potency entry was “inactive”. Regarding `NNC(=O)c1ccccc1`, the Potency result is “inactive”. Regarding `CCC(C)(C)C(=O)OC1=C(c2ccc(Cl)cc2Cl)C(=O)OC12CCCCC2`, the Potency result is “inactive”. The same measure for `CC(C)[C@H](C(=O)O[C@H](C#N)c1cccc(Oc2ccccc2)c1)c1ccc(Cl)cc1`: “inactive”.

For the origin of these results see PubChem BioAssay (Tox21).
